Here are results for 40 compounds from PubChem BioAssay (NCI).

Compounds without any hit were thinned out: in the full panel of roughly 83,000, 20% have a hit.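 Values shown are percent growth following 48 h exposure of cells in 96-well plates to a single concentration of compound; below 10 was considered active.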 Unmarked numbers belong to inactive results. The source made the active and inactive calls.

The subject of the test is HT29 colon. Description: NCI-60 one-dose screen, 48 h (100 = growth as untreated, 0 = no growth, -100 = all killed). As to conditions: 10 µM unless noted. The procedure:
Growth inhibition of the HT29 human tumor cell line is measured as a screen for anti-cancer activity. Cells are grown in 96 well plates and exposed to the test compound for 48 hours. Compounds are tested at a single concentration, which is 10^-5 M for most compounds. The reported endpoint is percent growth (GI% or GIPRCNT), where numbers from 0 - 100% represent growth inhibition, and numbers from -100% - 0 represent cell death. For example, a value of 40 represents 60% growth inhibition. A value of 0 means no net growth occurred over the course of the experiment. A value of -40 indicates 40% of cells at the beginning of the experiment died by the end of the experiment. A value of -100 means all cells are dead at the end of the experiment.
NCI-60 Human Tumor Cell Lines Screen was performed using the standard one-dose NCI protocol, which is described in more detail at https://dtp.cancer.gov/discovery_development/nci-60/default.htm.
Compounds with GIPRCNT values below 10 were considered active. Activity score was based on GIPRCNT using the following formula: […]
Score is 0 for GIPRCNT values of 100 or above, 50 for GIPRCNT values of 0, and 100 for GIPRCNT values of -100.
In the case of `ICCC(c1ccccc1)(c1ccccc1)c1ccccc1`, the growth is 2.63% (active). For `Cc1cccc2nnc(-c3ccccc3)n12`, the growth is 106%.

For `O=[N+]([O-])c1ccc(NS(=O)(=O)c2ccc(Cl)c(Cl)c2)cc1`, the growth is 102%. Regarding `CC(=O)/C(=C/c1ccc(Cl)cc1)C(=O)c1ccccc1`, the growth was 78.9%. With `c1ccc2nc(N/N=C3\CCCCC3C3CCCCC3)ccc2c1` (stereo not given), the growth was 26.6%. The result for `COc1cc(/C=N/OC(=O)Nc2ccccc2)cc(OC)c1OC` reads 104%; that for `CCOC(=O)C(Br)=P(c1ccccc1)(c1ccccc1)c1ccccc1`, 106%; that for `COc1cc(/C(Cl)=C/C=C/C(=O)c2c(C)[n+]([O-])c3ccc(Cl)cc3[n+]2[O-])cc(OC)c1OC`, 14.1%. As for `CCN(CC)c1ccc(N=C2C=CC(=O)C=C2NC(C)=O)cc1`, the figure is 104%.

Regarding `CC12CCC3C(=CCc4cc(O)ccc43)C1CCC2=O` (stereo not given), the growth is 94.5%. Consider `O=C(CNc1ccc2c(c1)C(=O)c1ccccc1C2=O)Nc1ccc2c(c1)C(=O)c1ccccc1C2=O`, for which the growth is -54.5% (active). Regarding `CCOC(=O)OCC(=O)[C@@]1(O)CC[C@H]2[C@@H]3CCC4=CC(=O)CC[C@]4(C)[C@H]3[C@@H](O)C[C@@]21C`, the growth was 103%.

Take `O=C(c1ccccc1)c1ccc(Oc2ccc([N+](=O)[O-])cc2[N+](=O)[O-])cc1`: the growth is 2.81% (active). As for `COC(=O)c1cc2oc(/C=N\NC(=O)c3cc4oc(C)c(C)c4[nH]3)cc2[nH]1`, the growth was 111%.

`CCOc1cc(/C=C/C(=O)C(C(=O)/C=C/c2ccc(OC(=O)CNc3nnc(C)s3)c(OCC)c2)C(=O)CNc2nnc(C)s2)ccc1OC(=O)CNc1nnc(C)s1`: the growth was -100% (active).

As for `COc1ccc(/C=C2/SC(=Nc3c(C)nn(-c4ccccc4)c3N)NC2=O)cc1`, the growth was 16.6%. Consider `COc1ccc(N2CCN(CC(=O)N3CCN(c4nnc(-c5ccccc5)c(-c5ccccc5)n4)CC3)CC2)cc1`, for which the growth is 26.1%. Regarding `O=C(/C=C/c1cccc(O)c1)c1cccc(-n2cc(-c3ccccc3)[nH]c2=O)c1`, the growth is 9.73% (active).

As to `Cc1nn(-c2ccccc2)c2nc(N)c(C3=NCCO3)nc12`, the growth was 100%. On to `Cc1csc(C#Cc2cncc(O)c2)n1`, for which the growth is 110%. As for `O=C(c1ccc(N2CCOCC2)cc1[N+](=O)[O-])N1CCOCC1`, the figure is 90.5%. The result for `COc1ccc(C2CC(c3ccc(Nc4ccnc5cc(Cl)ccc45)cc3)=NN2C(C)=O)cc1` (stereo not given) reads 27.4%; that for `C/C=C(/C(=C/C)c1ccc(O)cc1)c1ccc(O)cc1`, 38.6%. `Cc1[nH]cnc1/C=C1\SC(N2CCCCC2)=NC1=O`: the growth is 108%. On to `COc1ccc(C(=O)COc2cccc(/C=C3\CSc4ccc(Cl)cc4C3=O)c2)cc1`, for which the growth is 72.2%. As for `COC(=O)[C@H](Cc1cnc[nH]1)NC(=O)[C@@H](NC(=O)Nc1cc(C(F)(F)F)cc(C(F)(F)F)c1)C(C)C`, the figure is -80.3% [100 µM] (active); as for `CC(C)N(Cc1ccccc1)c1c(S)ssc1=S`, 3.11% (active). Take `NC(=O)NS(=O)(=O)c1ccc(N2N=C(C(F)(F)F)CC2c2cc(C(F)(F)F)cc(C(F)(F)F)c2)cc1` (stereo not given): the growth was 70.4%. `CCCc1n(Cc2ccc3ccccc3c2)cc[n+]1Cc1ccc2ccccc2c1`: the growth is -22.5% (active). As to `O=[N+]([O-])c1cc([N+](=O)[O-])c(N2CCCC2)cc1NN=C(c1ccc(O)cc1)c1ccc(O)cc1`, the growth was 78.2%. With `CC1C(=O)NC2=Nc3ccccc3C(=O)NN21` (stereo not given), the growth is 103%. As for `Cc1cc2ccccn2c1C(=O)c1ccc(C(=O)c2ccccc2)cc1`, the figure is 82%; as for `O=C(CC(C(=O)c1ccccc1)N1CCN(Cc2ccccc2)CC1)c1ccccc1` (stereo not given), 54.7%; as for `COP(=O)(OC)C(c1ccccc1)(c1ccccc1)c1ccccc1`, 91.4%.

`COc1cc(/C=N/NC(=O)c2ccc(C(F)(F)F)nc2Nc2ccc(Cl)cc2C)ccc1O`: the growth is 45.2%.

Consider `OC(c1cc(-c2cccc(Cl)c2)nc2ccccc12)C1CCCCN1` (stereo not given), for which the growth is -74.5% (active). Take `O=C(O)C1CCN(S(=O)(=O)c2ccc(-c3ccccc3)cc2)CC1`: the growth is 111%. For the compound `Cc1ccc(C(NC(=O)c2ccccc2)c2ccc3cccnc3c2O)cc1` (stereo not given), the growth was 22.2%. Turning to `Cc1sc2nc3c4ccccc4c(NCCCN(C)C)nn3c(=O)c2c1C`, the growth is -17.8% (active). Consider `CCOC(=O)Nc1ccc2c3c(cccc13)-c1ccccc1-2`, for which the growth was 5.04% (active).
